Laboratory results taken from the supplement of paper PMC12494721.
Where a name gives a salt, the structure may show the parent alone.

Each compound was assayed on Klebsiella aerogenes DSM 30053 (assay: fold change of Putrescine concentration vs plate DMSO controls (fold change (ratio)); higher = more amine produced, active = hit call of the paper (significant change in both replicates, either direction)). Conditions: incubation time: 27 h, anaerobic, 37 °C.
Procedure, shortened: (§1)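 Anaerobic mGAM cultures of four gut bacterial strains were grown at 37 °C for 27 h in 80 µL wells, starting at OD 0.1 before 1:1 dilution. Compounds were at 20 µM final (sweeteners 50 µM). Whole cultures were extracted with cold acetonitrile/methanol containing 0.1% formic acid and centrifuged. Amines were quantified by LC–triple-quadrupole MS (dynamic MRM) against external calibration curves and drift-corrected within batch. Each value is the fold change versus plate DMSO controls, averaged over 2 biological replicates.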

| Structure (SMILES) | fold change of Putrescine concentration |
| --- | --- |
| CCNC(=O)CCC/C=C\C[C@@H]1[C@@H](/C=C/[C@@H](O)CCc2ccccc2)[C@H](O)C[C@@H]1O [Bimatoprost] (20 µM) | 1.03 (inactive) |
| CN(Cc1ccc(C(C)(C)C)cc1)Cc1cccc2ccccc12 [Butenafine hydrochloride] (20 µM) | 1.01 (inactive) |
| CN1CCC(OC(c2ccccc2)c2ccccc2)CC1 [Diphenylpyraline hydrochloride] (20 µM) | 0.995 (inactive) |
| c1ccc2cc3c(ccc4ccccc43)cc2c1 [Benz[a]anthracene] (20 µM) | 0.901 (inactive) |
| CC1=C(C(=O)O)N2C(=O)[C@@H](NC(=O)[C@H](N)c3ccccc3)[C@H]2SC1 [Cephalexin monohydrate] (20 µM) | 0.934 (inactive) |
| CNc1ncnc2c1ncn2[C@@H]1O[C@H](CO)[C@@H](O)[C@H]1O [N6-methyladenosine] (20 µM) | 0.992 (inactive) |
| Cn1nnc2c(C(N)=O)ncn2c1=O [Temozolomide] (20 µM) | 0.989 (inactive) |
| CN[C@@H]1[C@H](O[C@H]2[C@H](O[C@H]3[C@H](O)[C@@H](O)[C@H](N=C(N)N)[C@@H](O)[C@@H]3N=C(N)N)O[C@@H](C)[C@]2(O)C=O)O[C@@H](CO)[C@H](O)[C@H]1O [Streptomycin sulfate] (20 µM) | 1 (inactive) |
| CC(C)Oc1ccc2c(=O)c(-c3ccccc3)coc2c1 [Ipriflavone] (20 µM) | 1.02 (inactive) |
| CC[C@@H]1C(=O)OC[C@@H]1Cc1cncn1C [Pilocarpine nitrate] (20 µM) | 1.01 (inactive) |
| COC(=O)[C@@H]1[C@H]2C[C@H]3c4[nH]c5ccccc5c4CCN3C[C@@H]2CC[C@@H]1O [Yohimbine hydrochloride] (20 µM) | 1.01 (inactive) |
| CC(=O)N1CCN(c2ccc(OCC3COC(Cn4ccnc4)(c4ccc(Cl)cc4Cl)O3)cc2)CC1 (stereo unspecified) [Ketoconazole] (20 µM) | 0.979 (inactive) |
| CN1C(C(=O)Nc2ccccn2)=C(O)c2ccccc2S1(=O)=O [Piroxicam] (20 µM) | 0.99 (inactive) |
| NS(=O)(=O)c1cc2c(cc1Cl)NC(Cc1ccccc1)NS2(=O)=O (stereo unspecified) [Benzylhydrochlorothiazide] (20 µM) | 0.971 (inactive) |
| Cc1cc2c(cc1S(N)(=O)=O)S(=O)(=O)CCC2 [Meticrane] (20 µM) | 1.01 (inactive) |
| OC[C@@H](O)[C@@H](O)[C@@H](O)[C@@H](O)CO [Allitol] (50 µM) | 1.03 (inactive) |
| Cc1c(N(C)C)c(=O)n(-c2ccccc2)n1C [Amidopyrine] (20 µM) | 0.986 (inactive) |

What follows are compounds tested on Escherichia coli IAI1 (assay: fold change of Cadaverine concentration vs plate DMSO controls (fold change (ratio)); higher = more amine produced, active = hit call of the paper (significant change in both replicates, either direction)). Conditions: incubation time: 27 h, anaerobic, 37 °C.
Procedure, shortened: as §1

| Structure (SMILES) | fold change of Cadaverine concentration |
| --- | --- |
| Oc1c(Cl)cc(Cl)c2cccnc12 [Chloroxine] (20 µM) | 1.31 (active) |
| O=C1NCCN1CCN1CCC(c2cn(-c3ccc(F)cc3)c3ccc(Cl)cc23)CC1 [Sertindole] (20 µM) | 0.999 (inactive) |
| CCSc1ccc2c(c1)N(CCCN1CCN(C)CC1)c1ccccc1S2 [Thiethylperazine maleate] (20 µM) | 1.06 (inactive) |
| Cc1ccsc1/C=C/C1=NCCCN1C [Morantel tartrate] (20 µM) | 1.03 (inactive) |
| COc1cc(C)nc(-n2nc(C)cc2OC)n1 [Epirizole] (20 µM) | 1.01 (inactive) |
| CCC1(c2ccccc2)NC(=O)N(C)C1=O (stereo unspecified) [Mephenytoin] (20 µM) | 1.01 (inactive) |
| CCCCCCCC/C=C\CCCCCCCCCCCC(=O)O [Erucic acid] (20 µM) | 1.06 (inactive) |
| C#CCN(C)CCCOc1ccc(Cl)cc1Cl [Clorgyline hydrochloride] (20 µM) | 0.983 (inactive) |
| CC1=NN(c2ccccc2)C(=O)C1 [Edaravone] (20 µM) | 0.986 (inactive) |
| CC(=O)N[C@H]1[C@H]([C@H](O)[C@H](O)CO)OC(C(=O)O)=C[C@@H]1NC(=N)N [Zanamivir] (20 µM) | 0.886 (inactive) |
| Cc1ccc(S(=O)(=O)NC(=O)NN2CCCCCC2)cc1 [Tolazamide] (20 µM) | 1.02 (inactive) |
| CN1CCN(C2=Nc3cc(Cl)ccc3Nc3ccccc32)CC1 [Clozapine] (20 µM) | 0.889 (inactive) |
| CCCNC(C)(C)C(=O)Nc1ccccc1C [Quatacaine] (20 µM) | 0.951 (inactive) |
| CN(C)c1cc(NC(=O)CNC(C)(C)C)c(O)c2c1C[C@H]1C[C@H]3[C@H](N(C)C)C(=O)C(C(N)=O)=C(O)[C@@]3(O)C(=O)C1=C2O [Tigecycline] (20 µM) | 0.967 (inactive) |
| CCOC(=O)[N-]c1c[n+](N2CCOCC2)no1 [Molsidomine] (20 µM) | 0.951 (inactive) |
| CCN(CC)CCOC(=O)C(Cc1cccc2ccccc12)CC1CCCO1 (stereo unspecified) [Nafronyl oxalate] (20 µM) | 1.03 (inactive) |
| CCN(CC)CCOC(=O)C1(C2CCCCC2)CCCCC1 [Dicyclomine hydrochloride] (20 µM) | 1 (inactive) |
| CC[C@H]1OC(=O)[C@H](C)[C@@H](O[C@H]2C[C@@](C)(OC)[C@@H](O)[C@H](C)O2)[C@H](C)[C@@H](O[C@@H]2O[C@H](C)C[C@H](N(C)C)[C@H]2O)[C@](C)(O)C[C@@H](C)C(=O)[C@H](C)[C@@H](O)[C@]1(C)O [Erythromycin] (20 µM) | 0.942 (inactive) |
| NC(=O)NS(=O)(=O)c1ccc(N)cc1 [Sulfacarbamide] (20 µM) | 1 (inactive) |
| O=c1[nH]cc(F)c(=O)[nH]1 [5-fluorouracil] (20 µM) | 0.945 (inactive) |

| Structure (SMILES) | fold change of Cadaverine concentration |
| --- | --- |
| NC(=O)N/N=C/c1ccc([N+](=O)[O-])o1 [Nitrofural] (20 µM) | 1.22 (inactive) |
| COC(=O)C1=C(C)NC(C)=C(C(=O)OC2CCCN(Cc3ccccc3)C2)C1c1cccc([N+](=O)[O-])c1 (stereo unspecified) [Benidipine hydrochloride] (20 µM) | 0.989 (inactive) |
| CCNC(=O)CCC/C=C\C[C@@H]1[C@@H](/C=C/[C@@H](O)CCc2ccccc2)[C@H](O)C[C@@H]1O [Bimatoprost] (20 µM) | 1.04 (inactive) |
| CN(Cc1ccc(C(C)(C)C)cc1)Cc1cccc2ccccc12 [Butenafine hydrochloride] (20 µM) | 1.02 (inactive) |
| CN1CCC(OC(c2ccccc2)c2ccccc2)CC1 [Diphenylpyraline hydrochloride] (20 µM) | 0.979 (inactive) |
| c1ccc2cc3c(ccc4ccccc43)cc2c1 [Benz[a]anthracene] (20 µM) | 0.963 (inactive) |
| CC1=C(C(=O)O)N2C(=O)[C@@H](NC(=O)[C@H](N)c3ccccc3)[C@H]2SC1 [Cephalexin monohydrate] (20 µM) | 0.879 (inactive) |
| CNc1ncnc2c1ncn2[C@@H]1O[C@H](CO)[C@@H](O)[C@H]1O [N6-methyladenosine] (20 µM) | 0.987 (inactive) |
| Cn1nnc2c(C(N)=O)ncn2c1=O [Temozolomide] (20 µM) | 1.02 (inactive) |
| CN[C@@H]1[C@H](O[C@H]2[C@H](O[C@H]3[C@H](O)[C@@H](O)[C@H](N=C(N)N)[C@@H](O)[C@@H]3N=C(N)N)O[C@@H](C)[C@]2(O)C=O)O[C@@H](CO)[C@H](O)[C@H]1O [Streptomycin sulfate] (20 µM) | 1.03 (inactive) |
| CC(C)Oc1ccc2c(=O)c(-c3ccccc3)coc2c1 [Ipriflavone] (20 µM) | 1.04 (inactive) |
| CC[C@@H]1C(=O)OC[C@@H]1Cc1cncn1C [Pilocarpine nitrate] (20 µM) | 1.04 (inactive) |
| COC(=O)[C@@H]1[C@H]2C[C@H]3c4[nH]c5ccccc5c4CCN3C[C@@H]2CC[C@@H]1O [Yohimbine hydrochloride] (20 µM) | 0.989 (inactive) |
| CC(=O)N1CCN(c2ccc(OCC3COC(Cn4ccnc4)(c4ccc(Cl)cc4Cl)O3)cc2)CC1 (stereo unspecified) [Ketoconazole] (20 µM) | 1.02 (inactive) |
| CN1C(C(=O)Nc2ccccn2)=C(O)c2ccccc2S1(=O)=O [Piroxicam] (20 µM) | 1.02 (inactive) |
| NS(=O)(=O)c1cc2c(cc1Cl)NC(Cc1ccccc1)NS2(=O)=O (stereo unspecified) [Benzylhydrochlorothiazide] (20 µM) | 0.887 (inactive) |
| Cc1cc2c(cc1S(N)(=O)=O)S(=O)(=O)CCC2 [Meticrane] (20 µM) | 1.02 (inactive) |
| OC[C@@H](O)[C@@H](O)[C@@H](O)[C@@H](O)CO [Allitol] (50 µM) | 0.992 (inactive) |
| Cc1c(N(C)C)c(=O)n(-c2ccccc2)n1C [Amidopyrine] (20 µM) | 0.985 (inactive) |
